Experimental data from PubChem BioAssay (Tox21).
Inconclusive results are not listed. Activity calls are given as the source filed them. Unless noted, calls follow the shape of the full dose curve.

Tests used:
[1] = Nuclear factor erythroid 2-related factor 2/antioxidant responsive element (Nrf2/ARE) small molecule agonists: qHTS cell viability counter screen in human keratinocytes (AID 1919968; active = well fitted curve in the direction sought with a large enough effect in the repeat runs; an effect the other way counts as inactive or inconclusive; also: nearly all actives have a fitted effect of over 55% in size)
Procedure, shortened: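 KeratinoSens HaCaT cells, 1,500/well, preincubated 5 h, then exposed to compounds in DMSO for 23 h at 37 C/5% CO2. Viability read as CellTiter-Fluor fluorescence after 1 h, in the same wells as the ARE-luciferase read.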

[2] = Nuclear factor erythroid 2-related factor 2/antioxidant responsive element (Nrf2/ARE) small molecule agonists: luciferase reporter gene qHTS assay in human keratinocytes (AID 1919969); also: nearly all actives have a fitted effect of over 35% in size; also: potency is read from the fitted curve at half-maximal effect
[3] = target: Gonadotropin-releasing hormone receptor (Homo sapiens) (UniProt P30968); assay: Human gonadotropin-releasing hormone receptor (GnRHR) small molecule agonists, calcium flux assay in GnRHR-HEK293 cells (AID 1920063); also: nearly all actives have a fitted effect of over 35% in size
Gonadotropin-releasing hormone receptor (Homo sapiens), sequence (P30968 whole entry, looked up): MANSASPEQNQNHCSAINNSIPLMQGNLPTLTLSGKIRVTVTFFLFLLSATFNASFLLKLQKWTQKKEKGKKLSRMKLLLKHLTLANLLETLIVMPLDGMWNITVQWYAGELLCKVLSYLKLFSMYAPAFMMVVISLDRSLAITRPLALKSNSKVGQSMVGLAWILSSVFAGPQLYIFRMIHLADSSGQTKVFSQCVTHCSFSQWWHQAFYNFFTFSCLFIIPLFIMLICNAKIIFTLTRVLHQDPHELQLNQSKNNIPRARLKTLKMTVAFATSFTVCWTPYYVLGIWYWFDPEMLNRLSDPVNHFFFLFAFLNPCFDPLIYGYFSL
Procedure, shortened: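 HEK293 cells stably expressing human GnRHR were dye-loaded for 1 h at 37 C. Compound was added in agonist mode and fluorescence (Ex/Em 480/540) recorded kinetically for 3 min. Fifteen concentrations, triplicates.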

[4] = target: KiSS-1 receptor (Homo sapiens) (UniProt Q969F8); assay: Human kisspeptin (KISS1R) small molecule agonists, calcium flux assay in KISS1R-HEK293 cells (AID 1920064; active = well fitted curve in the direction sought with a large enough effect in the repeat runs; an effect the other way counts as inactive or inconclusive)
KiSS-1 receptor (Homo sapiens), sequence (Q969F8 whole entry, looked up): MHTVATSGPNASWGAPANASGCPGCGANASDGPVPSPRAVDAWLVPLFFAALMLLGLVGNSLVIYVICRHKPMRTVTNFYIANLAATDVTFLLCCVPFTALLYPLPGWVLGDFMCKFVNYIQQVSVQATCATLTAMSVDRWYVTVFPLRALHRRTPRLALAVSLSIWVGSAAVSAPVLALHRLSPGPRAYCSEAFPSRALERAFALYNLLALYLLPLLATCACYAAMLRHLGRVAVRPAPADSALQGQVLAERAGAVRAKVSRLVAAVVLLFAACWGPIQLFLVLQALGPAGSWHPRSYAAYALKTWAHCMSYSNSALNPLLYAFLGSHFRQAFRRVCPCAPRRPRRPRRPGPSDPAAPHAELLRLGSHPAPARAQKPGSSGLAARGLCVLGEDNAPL
Procedure, shortened: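 HEK293 cells stably expressing human KISS1R were loaded with calcium dye for 1 h at 37 C, then given compound; fluorescence (Ex/Em 480/540) was read kinetically for 3 min. Fifteen concentrations, triplicate.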

[5] = G protein-coupled receptor (GPCR) small molecule agonists, calcium flux assay: HEK293 wild type cell line counter screen (AID 1920065)
Procedure, shortened: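 Wild-type HEK293 cells plated 18 h, loaded with calcium dye 1 h at 37 C, then compounds added in agonist mode (ATP as positive control). Kinetic fluorescence Ex/Em 480/540 recorded 3 min at 1 sec intervals; 15 concentrations, triplicate.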

[6] = p53 small molecule agonists, cell-based qHTS assay with human liver microsomes (AID 1963577)
Procedure, shortened: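 Compounds act here after metabolic activation: human liver microsomes and NADPH, both at 0.5 mg/mL final, were co-added to p53RE-bla cells. Incubation ran 16 h at 37 C, followed by LiveBLAzer detection.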

[7] = p53 small molecule agonists, cell-based qHTS assay with rat liver microsomes (AID 1963578)
Procedure, shortened: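 Read-out is beta-lactamase reporter fluorescence (LiveBLAzer, 2 h, room temperature, dark) in p53RE-bla cells treated 16 h at 37 C with compound, rat liver microsomes and NADPH, both 0.5 mg/mL final.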

[8] = p53 small molecule agonists, cell-based qHTS assay with human liver microsomes: qHTS cell viability counter screen (AID 1963579); also: nearly all actives have a fitted effect of over 45% in size
Procedure, shortened: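 Cells carrying the p53 response-element beta-lactamase reporter are treated for 16 h at 37 C with test compounds in the presence of human liver microsomes and NADPH (both 0.5 mg/mL final); ATP-based CellTiter-Glo luminescence then reports viability.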

[9] = p53 small molecule agonists, cell-based qHTS assay with rat liver microsomes: qHTS cell viability counter screen (AID 1963580); also: nearly all actives have a fitted effect of over 45% in size; also: potency is read from the fitted curve at half-maximal effect
Procedure, shortened: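 In HCT-116 cells carrying a p53 response element-bla reporter, compounds were metabolically activated in situ by rat liver microsomes with NADPH over 16 h. Cell ATP content then served as the cytotoxicity measure.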

[10] = p53 small molecule agonists, cell-based qHTS assay: qHTS cell viability counter screen (AID 1963581); also: nearly all actives have a fitted effect of over 45% in size
Procedure, shortened: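 p53RE-bla HCT-116 cells, compounds added 5 h after plating and incubated 16 h at 37 C. Cytotoxicity measured in the same wells as intracellular ATP by CellTiter-Glo luminescence after 30 min at room temperature.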

[11] = p53 small molecule agonists, cell-based qHTS assay (AID 1963582; active = well fitted activation curve with a large enough effect in the signal ratio in the repeat runs, not every such curve was filed as active; the % refers to the signal ratio)
Procedure, shortened: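 p53RE-bla reporter cells, compounds added in DMSO after 5 h plating, incubated 16 h at 37 C. Beta-lactamase read via 2 h room-temperature LiveBLAzer B/G FRET substrate, fluorescence intensity.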

[12] = target: 5-hydroxytryptamine receptor 2A (Homo sapiens) (UniProt P28223); assay: 5-hydroxytryptamine receptor 2A (HTR2A) small molecule antagonists, cell-based qHTS assay (AID 1963586); also: nearly all actives have a fitted effect of over 45% in size
5-hydroxytryptamine receptor 2A (Homo sapiens), sequence (P28223 whole entry, looked up): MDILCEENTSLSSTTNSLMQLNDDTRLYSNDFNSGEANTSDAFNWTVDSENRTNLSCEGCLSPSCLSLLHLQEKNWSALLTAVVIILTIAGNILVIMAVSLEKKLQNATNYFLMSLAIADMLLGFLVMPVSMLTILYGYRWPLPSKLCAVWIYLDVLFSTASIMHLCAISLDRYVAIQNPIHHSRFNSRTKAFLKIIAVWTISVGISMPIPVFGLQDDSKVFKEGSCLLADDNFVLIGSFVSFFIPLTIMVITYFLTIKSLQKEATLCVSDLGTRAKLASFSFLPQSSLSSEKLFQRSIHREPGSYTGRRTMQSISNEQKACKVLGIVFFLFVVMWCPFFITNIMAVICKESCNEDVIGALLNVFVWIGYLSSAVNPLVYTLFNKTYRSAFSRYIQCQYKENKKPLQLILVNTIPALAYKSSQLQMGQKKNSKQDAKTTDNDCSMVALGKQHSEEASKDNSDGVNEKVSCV
Procedure, shortened: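 Antagonist-mode intracellular calcium assay: DOI (4 nM) added after 5 min compound pre-incubation at room temperature to dye-loaded HTR2A-CHO cells. Fluorescence followed for 3 min, sampled every second.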

[13] = target: 5-hydroxytryptamine receptor 2A (Homo sapiens) (UniProt P28223); assay: 5-hydroxytryptamine receptor 2A (HTR2A) small molecule agonists, cell-based qHTS assay (AID 1963587); also: nearly all actives have a fitted effect of over 30% in size
Procedure, shortened: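 HTR2A-CHO cells, plated 18 h at 37 C/5% CO2, dye-loaded 1 h at 37 C; compounds in DMSO added by pin tool (agonist mode). Intracellular calcium flux read as kinetic fluorescence on FDSS over 2 min at 1 s intervals.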

[14] = target: Muscarinic acetylcholine receptor M1 (Homo sapiens) (UniProt P11229); assay: Cholinergic receptor muscarinic 1 (CHRM1) small molecule antagonists, cell-based qHTS assay (AID 1963588); also: nearly all actives have a fitted effect of over 40% in size; also: potency is read from the fitted curve at half-maximal effect
Muscarinic acetylcholine receptor M1 (Homo sapiens), sequence (P11229 whole entry, looked up): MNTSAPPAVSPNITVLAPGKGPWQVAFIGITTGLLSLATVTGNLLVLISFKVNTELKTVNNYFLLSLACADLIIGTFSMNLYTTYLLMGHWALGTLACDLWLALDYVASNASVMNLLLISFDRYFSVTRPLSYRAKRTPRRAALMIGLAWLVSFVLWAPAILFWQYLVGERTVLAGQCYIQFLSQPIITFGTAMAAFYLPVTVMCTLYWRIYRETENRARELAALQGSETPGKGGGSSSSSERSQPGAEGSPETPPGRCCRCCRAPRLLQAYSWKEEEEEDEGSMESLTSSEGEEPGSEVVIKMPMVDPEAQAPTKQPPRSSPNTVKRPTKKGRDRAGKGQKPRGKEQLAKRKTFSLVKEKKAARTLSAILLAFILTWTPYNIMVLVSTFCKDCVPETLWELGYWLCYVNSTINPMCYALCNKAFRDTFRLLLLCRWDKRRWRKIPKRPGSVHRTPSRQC
Procedure, shortened: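 CHRM1-CHO calcium-flux assay, antagonist mode. Cells were seeded 18 h, dye-loaded 1 h at 37 C and given compound for 5 min at RT, then acetylcholine was added at 50nM. FDSS fluorescence was read 3 min; 15 concentrations, three runs.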

[15] = target: Muscarinic acetylcholine receptor M1 (Homo sapiens) (UniProt P11229); assay: Cholinergic receptor muscarinic 1 (CHRM1) small molecule agonists, cell-based qHTS assay (AID 1963589); also: nearly all actives have a fitted effect of over 35% in size
Procedure, shortened: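 CHO cells stably expressing human CHRM1 were loaded with calcium dye for 1 h at 37 C, then compound was added in agonist mode. Intracellular calcium fluorescence was followed kinetically at 1 s intervals. Fifteen concentrations were tested in three independent runs.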

[16] = cAMP Responsive Elements (CRE) small molecule agonists, cell-based qHTS assay (AID 1963590)
Procedure, shortened: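 CRE-bla HEK 293T cells, 2,000/well in DMEM with 10% dialyzed FBS and 25 mM HEPES, pre-incubated 18 h at 37 C, then exposed to compound 3 h at 37 C. Beta-lactamase reporter read with LiveBLAzer B/G FRET substrate after 2 h at room temperature.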

[17] = cAMP Responsive Elements (CRE) small molecule antagonists, cell-based qHTS assay (AID 1963591; active = well fitted inhibition curve with a large enough effect in the signal ratio in the repeat runs, not every such curve was filed as active; the % refers to the signal ratio)
Procedure, shortened: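 CRE-bla HEK293T cells plated 18 h, then given compound plus NKH477 at 0.25 uM final for 3 h at 37C. Beta-lactamase reporter read with LiveBLAzer B/G FRET substrate after 2 h at room temperature.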

[18] = target: Beta-2 adrenergic receptor (Homo sapiens) (UniProt P07550); assay: Adrenergic beta2 receptor (ADRB2) small molecule antagonists, cell-based qHTS assay (AID 1963592); also: series mostly up to about 92 µM; nearly all actives have a fitted effect of over 50% in size
Beta-2 adrenergic receptor (Homo sapiens), sequence (P07550 whole entry, looked up): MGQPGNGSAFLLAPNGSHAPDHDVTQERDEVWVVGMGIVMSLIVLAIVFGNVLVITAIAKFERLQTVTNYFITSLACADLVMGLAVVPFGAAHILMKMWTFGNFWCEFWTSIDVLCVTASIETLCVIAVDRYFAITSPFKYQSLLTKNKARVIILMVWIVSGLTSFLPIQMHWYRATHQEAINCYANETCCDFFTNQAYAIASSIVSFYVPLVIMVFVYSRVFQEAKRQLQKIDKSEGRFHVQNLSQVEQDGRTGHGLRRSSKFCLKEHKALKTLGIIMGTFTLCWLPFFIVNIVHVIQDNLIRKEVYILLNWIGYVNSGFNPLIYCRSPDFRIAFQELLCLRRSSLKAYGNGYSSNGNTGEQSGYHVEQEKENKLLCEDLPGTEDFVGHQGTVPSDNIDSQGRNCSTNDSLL
Procedure, shortened: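 Cells (CHO, stable ADRB2 overexpression) incubated 18-20hr at 37C; compounds added from DMSO; agonist mix (1nM isoproterenol, 100uM IBMX, 25uM Ro-20-1724) added; 0.5hr RT; d2-cAMP and anti-cAMP-cryptate added; 1hr RT; 665/615 nm read.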

[19] = target: D(2) dopamine receptor (Homo sapiens) (UniProt P14416); assay: Dopamine D2 receptor (DRD2) small molecule agonists, cell-based qHTS assay (AID 1963594); also: nearly all actives have a fitted effect of over 35% in size
D(2) dopamine receptor (Homo sapiens), sequence (P14416 whole entry, looked up): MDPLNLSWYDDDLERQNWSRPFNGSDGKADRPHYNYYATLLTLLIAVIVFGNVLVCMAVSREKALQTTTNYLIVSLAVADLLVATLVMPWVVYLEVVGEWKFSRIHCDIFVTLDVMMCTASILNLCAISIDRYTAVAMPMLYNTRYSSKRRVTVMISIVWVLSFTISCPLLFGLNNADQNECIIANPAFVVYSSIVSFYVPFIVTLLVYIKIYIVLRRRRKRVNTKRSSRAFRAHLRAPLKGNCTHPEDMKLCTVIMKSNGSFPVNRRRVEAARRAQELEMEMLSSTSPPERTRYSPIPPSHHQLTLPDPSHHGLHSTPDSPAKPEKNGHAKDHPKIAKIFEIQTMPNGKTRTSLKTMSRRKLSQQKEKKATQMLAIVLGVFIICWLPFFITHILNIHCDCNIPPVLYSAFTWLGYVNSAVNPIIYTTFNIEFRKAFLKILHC
Procedure, shortened: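 HEK293 cells stably expressing DRD2 were cultured 24 h at 37 C, then given Ro20-1724 (0.1 mM final) and compounds for 10 min at room temperature. NKH477 (200nM) was then added for 30 min. cAMP was read by HTRF.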

[20] = target: D(2) dopamine receptor (Homo sapiens) (UniProt P14416); assay: Dopamine D2 receptor (DRD2) small molecule antagonists, cell-based qHTS assay (AID 1963595; active = well fitted inhibition curve with a large enough effect in the signal ratio in the repeat runs, with a control signal flat; the % refers to the signal ratio)
Procedure, shortened: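 Human DRD2 antagonist qHTS measuring cAMP by HTRF. The cells are exposed to compound for 10 min, then to NKH477 (200 nM) and quinpirole (12 nM) for 30 min at RT, with Ro20-1724 (0.1 mM) present throughout.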

Measured: Potency

CCCCOC(=O)/C=C\C(=O)OCCCC
active: [2] 25.2 µM
inactive: [1] | [3] | [4] | [5] | [6] | [7] | [8] | [9] | [10] | [11] | [12] | [13] | [14] | [15] | [16] | [17] | [18] | [19] | [20]

CCCCOCC
active: [9] 1.62 µM
inactive: [1] | [2] | [3] | [4] | [5] | [6] | [7] | [8] | [10] | [11] | [12] | [13] | [14] | [15] | [16] | [17] | [18] | [19] | [20]

Cn1cccc1
inactive: [1] | [2] | [3] | [4] | [5] | [6] | [7] | [8] | [9] | [10] | [11] | [12] | [13] | [14] | [15] | [16] | [17]

O=C(NCCCN1CCOCC1)c1ccc(Cl)cc1
inactive: [1] | [2] | [3] | [4] | [5] | [6] | [7] | [8] | [9] | [10] | [11] | [12] | [13] | [14] | [15] | [16] | [17] | [18] | [19]

CCCCCCC(O)CCOC(C)=O (centres undefined)
inactive: [1] | [2] | [3] | [4] | [5] | [6] | [7] | [8] | [9] | [10] | [11] | [12] | [13] | [14] | [15] | [16] | [17] | [18] | [19] | [20]

CN1C(=O)N(C)C(O)C1O (centres undefined)
inactive: [1] | [2] | [3] | [4] | [5] | [6] | [7] | [8] | [9] | [10] | [11] | [12] | [13] | [14] | [15] | [16] | [17] | [18] | [19]

Cc1cccc(C)c1NC(=O)c1cc(S(N)(=O)=O)c(Cl)cc1O
inactive: [1] | [2] | [3] | [4] | [5] | [6] | [7] | [8] | [9] | [10] | [11] | [12] | [13] | [15] | [16] | [17] | [18] | [19]
active: [14] 0.0033 µM

Nc1cc(C(=O)O)ccc1Cl
inactive: [1] | [2] | [3] | [4] | [5] | [6] | [7] | [8] | [9] | [10] | [11] | [12] | [13] | [14] | [15] | [16] | [17] | [18] | [19] | [20]

CCCCCCCCCC(=O)N(C)C
inactive: [1] | [3] | [4] | [5] | [6] | [7] | [8] | [9] | [10] | [11] | [12] | [13] | [14] | [15] | [16] | [17] | [18] | [19] | [20]
active: [2] 43.9 µM

CC(C)(C)OC(=O)c1ccccc1C(=O)O
inactive: [1] | [2] | [3] | [4] | [5] | [6] | [7] | [8] | [9] | [10] | [11] | [12] | [13] | [14] | [15] | [16] | [17] | [18] | [19] | [20]

COC(=O)/C=C\C(=O)O
inactive: [1] | [2] | [3] | [4] | [5] | [6] | [7] | [8] | [9] | [10] | [11] | [12] | [13] | [14] | [15] | [16] | [17] | [18] | [19] | [20]

Oc1ccc2c(c1)CCC2
inactive: [1] | [2] | [3] | [4] | [5] | [6] | [7] | [8] | [9] | [10] | [11] | [12] | [13] | [14] | [15] | [16] | [17] | [18] | [19] | [20]

CCC1(C)C(=O)N(Cl)C(=O)N1Cl (centres undefined)
inactive: [1] | [2] | [3] | [4] | [5] | [6] | [7] | [8] | [9] | [10] | [11] | [12] | [13] | [14] | [15] | [16] | [17] | [18] | [19] | [20]

Brc1ccccn1
inactive: [1] | [2] | [3] | [4] | [5] | [6] | [7] | [8] | [9] | [10] | [11] | [12] | [13] | [14] | [15] | [16] | [17] | [18] | [19] | [20]
